Experimental data: article PMC5540273 (PLoS ONE, 2017)

test system: CSNK1A1L; conditions: concentration: 1 μM, replicates: in singlicate; n = 1
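Also: KINOMEscan kinase panel screen.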

Going from O=c1cc(N2CCOCC2)nc2n(Cc3cccc(Cl)c3Cl)c(C3CC3)nn12 [GSK2358994] to O=c1cc(N2CCOCC2)nc2n(Cc3cccc4ccccc34)ccn12 [GSK2333389], the “%Inh” value rises from 0% to 11%.

First: CCc1nc(-c2cccc(C)c2)c(-c2ccnc(NCc3ccccc3)c2)s1
Second: Cc1c2ccc(N(C)c3ccnc(Nc4cccc(S(N)(=O)=O)c4)n3)cc2nn1Cc1ccccc1.Cl.Cl [GW787226]
The “%Inh” value of the first is higher: 11% for the first, 0% for the second.

First: COc1cc2c(cc1OCCN1CCN(C)CC1)ncc1c3ccc(C#N)cc3[nH]c21
Second: COc1cc2ncn(-c3cc(OCc4sccc4Cl)c(C(N)=O)s3)c2cc1OC [GSK448459]
The “%Inh” value of the first is lower: 0% for the first, 6% for the second.

Compared with NCC(NC(=O)c1cc(-c2cn[nH]c2)c(-c2ccnc3[nH]ccc23)s1)c1ccccc1.O=C(O)C(F)(F)F.O=C(O)C(F)(F)F (stereo not drawn) [GSK1325775], O=C(NCCNc1ccnc(Nc2ccc(F)cc2)n1)c1cc2ccccc2s1 [GSK1379874] is lower in “%Inh” value: 87% for the first, 9% for the second.

First: O=C(Nc1n[nH]c2cc(-c3cccc(F)c3)ccc12)C1CC1 [SB-735464]
Second: COCCNC(=O)c1ccc(-c2cc(C(=O)NC3CC3)cc(F)c2C)cc1 [GW868318]
The “%Inh” value of the first is higher: 10% for the first, 5% for the second.

First: C[C@@H](Oc1cc(-n2cnc3ccc(NC(=O)NC(C)(C)C)cc32)sc1C(N)=O)c1ccccc1Cl [GSK346294]
Second: Cn1ccc2ncnc(Oc3ccc(NC(=O)Nc4ccncc4)c(Cl)c3)c21
The “%Inh” value of the first is higher: 6% for the first, 0% for the second.

First: Nc1nc(-c2ccc3c(N)n[nH]c3c2)cc(N2CCCC2)n1 [GSK2227430]
Second: Nc1nccc(-c2c(-c3ccc(F)cc3)ncn2C2CCN(CC(F)(F)F)CC2)n1 [SB-236560]
The “%Inh” value of the first is lower: 0% for the first, 2% for the second.

First: O=C(NOCC1CC1)c1ccc(F)c(F)c1Nc1ccc(I)cc1Cl
Second: Cc1ccc(C(=O)NCC(N)=O)cc1-n1c(C)cc(OCc2ccc(F)cc2F)c(Br)c1=O
The “%Inh” value of the first is lower: 0% for the first, 26% for the second.

Cn1cc(-c2ccc3c(c2)CCN3C(=O)Cc2ccccc2Cl)c2c(N)ncnc21 [GSK2608885] and O=C1NC(=O)C(N2CCc3ccccc32)=C1c1cccc(Cl)c1 [SB-408010] are the same in “%Inh” value: 0% for the first, 0% for the second.

First: COc1ccc(S(=O)(=O)NC2CCN(c3cc(C)nc(Nc4cccc(C#N)c4)n3)CC2)cc1.O=C(O)C(F)(F)F [GSK1653539]
Second: COc1ccc(Nc2nccc(N3CCC(NC(=O)Nc4cc(C)ccc4C)C3)n2)cc1 (stereo not drawn) [GSK1379741]
The “%Inh” value of the first is lower: 0% for the first, 2% for the second.

Going from N#Cc1ccc(-c2cc(-c3c[nH]nc3-c3ccccn3)ccn2)cc1 [GW693028] to CN(C(=O)c1ccc(-c2cc(-c3c[nH]nc3-c3ccccn3)ccn2)cc1)C1CCOCC1 [GW810083], the “%Inh” value falls from 12% to 8%.

Fc1ccc(-c2ncn(CCCN3CCOCC3)c2-c2cccnc2)cc1 [SB-211743] and Fc1ccc(-c2ncn(CCCN3CCOCC3)c2-c2ccccn2)cc1 [SB-211742] are the same in “%Inh” value: 0% for the first, 0% for the second.

Compared with CCc1ccnc(/C=C/c2n[nH]c3cc(Sc4ccccc4C(=O)NC)ccc23)c1, O=C(NCCNc1ccnc(Nc2ccc(F)cc2)n1)Nc1ccccc1F [GSK1379880] is higher in “%Inh” value: 0% for the first, 16% for the second.

Compared with Cc1nnc(-c2ccc3ncc(-c4ccc(S(C)=O)cc4)n3c2)o1 (stereo not drawn), Cc1ccc(NC(=O)c2ccnc(N3CCN(C)CC3)c2)cc1-c1ccc(C(=O)NCC2CC2)cc1 [GW775604] is lower in “%Inh” value: 9% for the first, 0% for the second.

Compared with CCn1cnc2c(N)ncnc21 [GW345098], CC(C)(C)n1cnc2c(N)ncnc21 [SKF-97359] is higher in “%Inh” value: 14% for the first, 16% for the second.

Compared with O=c1cc(N2CCOCC2)nc2n(Cc3cccc(C(F)(F)F)c3)ccn12 [GSK2297543], Cc1c(Cn2c(C)nn3c(=O)cc(N4CCOC(C)C4)nc23)cccc1C(F)(F)F (stereo not drawn) [GSK2344444] is lower in “%Inh” value: 16% for the first, 0% for the second.

Cc1cccc(-c2nc(Nc3ccc4ncsc4c3)c3ccccc3n2)n1 [GW867588] was tested, and the “%Inh” value was 0%.

test system: CSNK1A1; conditions: concentration: 1 μM, replicates: in singlicate; n = 1

First: O=c1cc(N2CCOCC2)nc2n(Cc3cccc(Cl)c3Cl)c(C3CC3)nn12 [GSK2358994]
Second: O=c1cc(N2CCOCC2)nc2n(Cc3cccc4ccccc34)ccn12 [GSK2333389]
The “%Inh” value of the first is lower: 0% for the first, 13% for the second.

Compared with CCc1nc(-c2cccc(C)c2)c(-c2ccnc(NCc3ccccc3)c2)s1, Cc1c2ccc(N(C)c3ccnc(Nc4cccc(S(N)(=O)=O)c4)n3)cc2nn1Cc1ccccc1.Cl.Cl [GW787226] is higher in “%Inh” value: 8% for the first, 15% for the second.

COc1cc2c(cc1OCCN1CCN(C)CC1)ncc1c3ccc(C#N)cc3[nH]c21 and COc1cc2ncn(-c3cc(OCc4sccc4Cl)c(C(N)=O)s3)c2cc1OC [GSK448459] are the same in “%Inh” value: 0% for the first, 0% for the second.

Compared with NCC(NC(=O)c1cc(-c2cn[nH]c2)c(-c2ccnc3[nH]ccc23)s1)c1ccccc1.O=C(O)C(F)(F)F.O=C(O)C(F)(F)F (stereo not drawn) [GSK1325775], O=C(NCCNc1ccnc(Nc2ccc(F)cc2)n1)c1cc2ccccc2s1 [GSK1379874] is lower in “%Inh” value: 93.3% for the first, 0% for the second.

Compared with O=C(Nc1n[nH]c2cc(-c3cccc(F)c3)ccc12)C1CC1 [SB-735464], COCCNC(=O)c1ccc(-c2cc(C(=O)NC3CC3)cc(F)c2C)cc1 [GW868318] is higher in “%Inh” value: 0% for the first, 9% for the second.

C[C@@H](Oc1cc(-n2cnc3ccc(NC(=O)NC(C)(C)C)cc32)sc1C(N)=O)c1ccccc1Cl [GSK346294] and Cn1ccc2ncnc(Oc3ccc(NC(=O)Nc4ccncc4)c(Cl)c3)c21 are the same in “%Inh” value: 0% for the first, 0% for the second.

Compared with Nc1nc(-c2ccc3c(N)n[nH]c3c2)cc(N2CCCC2)n1 [GSK2227430], Nc1nccc(-c2c(-c3ccc(F)cc3)ncn2C2CCN(CC(F)(F)F)CC2)n1 [SB-236560] is higher in “%Inh” value: 0% for the first, 92.7% for the second.

Going from O=C(NOCC1CC1)c1ccc(F)c(F)c1Nc1ccc(I)cc1Cl to Cc1ccc(C(=O)NCC(N)=O)cc1-n1c(C)cc(OCc2ccc(F)cc2F)c(Br)c1=O, the “%Inh” value rises from 3% to 25%.

Compared with Cn1cc(-c2ccc3c(c2)CCN3C(=O)Cc2ccccc2Cl)c2c(N)ncnc21 [GSK2608885], O=C1NC(=O)C(N2CCc3ccccc32)=C1c1cccc(Cl)c1 [SB-408010] is higher in “%Inh” value: 0% for the first, 19% for the second.

COc1ccc(S(=O)(=O)NC2CCN(c3cc(C)nc(Nc4cccc(C#N)c4)n3)CC2)cc1.O=C(O)C(F)(F)F [GSK1653539] and COc1ccc(Nc2nccc(N3CCC(NC(=O)Nc4cc(C)ccc4C)C3)n2)cc1 (stereo not drawn) [GSK1379741] are the same in “%Inh” value: 0% for the first, 0% for the second.

First: N#Cc1ccc(-c2cc(-c3c[nH]nc3-c3ccccn3)ccn2)cc1 [GW693028]
Second: CN(C(=O)c1ccc(-c2cc(-c3c[nH]nc3-c3ccccn3)ccn2)cc1)C1CCOCC1 [GW810083]
The “%Inh” value of the first is lower: 19% for the first, 37% for the second.

Compared with Fc1ccc(-c2ncn(CCCN3CCOCC3)c2-c2cccnc2)cc1 [SB-211743], Fc1ccc(-c2ncn(CCCN3CCOCC3)c2-c2ccccn2)cc1 [SB-211742] is higher in “%Inh” value: 22% for the first, 36% for the second.

Compared with CCc1ccnc(/C=C/c2n[nH]c3cc(Sc4ccccc4C(=O)NC)ccc23)c1, O=C(NCCNc1ccnc(Nc2ccc(F)cc2)n1)Nc1ccccc1F [GSK1379880] is lower in “%Inh” value: 26% for the first, 0% for the second.

First: Cc1nnc(-c2ccc3ncc(-c4ccc(S(C)=O)cc4)n3c2)o1 (stereo not drawn)
Second: Cc1ccc(NC(=O)c2ccnc(N3CCN(C)CC3)c2)cc1-c1ccc(C(=O)NCC2CC2)cc1 [GW775604]
The “%Inh” value of the first is higher: 7% for the first, 0% for the second.

Compared with CCn1cnc2c(N)ncnc21 [GW345098], CC(C)(C)n1cnc2c(N)ncnc21 [SKF-97359] is higher in “%Inh” value: 28% for the first, 40% for the second.

Going from O=c1cc(N2CCOCC2)nc2n(Cc3cccc(C(F)(F)F)c3)ccn12 [GSK2297543] to Cc1c(Cn2c(C)nn3c(=O)cc(N4CCOC(C)C4)nc23)cccc1C(F)(F)F (stereo not drawn) [GSK2344444], the “%Inh” value falls from 24% to 0%.

For Cc1cccc(-c2nc(Nc3ccc4ncsc4c3)c3ccccc3n2)n1 [GW867588], the “%Inh” value was 0%.
